Source: PubChem (National Center for Advancing Translational Sciences (NCATS))
Rows were chosen to be rich in hits. Some 12% of all compounds tested hit in one or more screens of this group.
Sfp inh: Sfp phosphopantetheinyl transferase inhibition | Potency, µM, inactives show largest response in the series, negative = inhibition, most hits filed as inhibitors | AID 1490 | Q9F4F7 | Biochemical Sfp PPTase activity, qHTS | 3.5% of 310,000 active;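 note: the enzyme is Sfp with the accession as filed and its product quenches rhodamine fluorescence; 0% = enzyme reaction without inhibitor and -100% = no enzyme wells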
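Sfp 15 nM + cpd, 15 min RT; start w/ rhodamine-CoA 5 uM, BHQ-2-YbbR 12.5 uM (final); 50 mM Hepes pH 7.6, 10 mM MgCl2, 0.01% NP-40, 0.01% BSA; read 525/598 nm at 0 and 30 min.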
VP16 counter: inhibits Gal4-VP16 luciferase reporter, ROR gamma counter-screen; 3.5% of 310,000 active; Drosophila S2 Gal4-VP16 UAS-luciferase, luminescence, 20 h; AID 2546; Potency, µM (titrated, usually from 53.6 µM), without a hit: at the highest dose activity, negative = inhibition, hits mostly inhibitors;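 note: Gal4-VP16 expression switched on by copper sulfate through the metallothionein promoter; nearly all actives have a fitted effect of over 50% in size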
PLK1 PBD block: inhibitors of human PLK1 polo-box domain binding | 2.8% of 360,000 active | P53350 | Potency, µM, without a hit: max response, negative = inhibition, usual class: inhibitors | AID 720504 | Plk1 PBD binding of FITC phosphopeptide, fluorescence polarization; note: series mostly up to about 57 µM; nearly all actives have a fitted effect of over 65% in size
ALDH1A1 inh: blocks purified human ALDH1A1 activity. Potency, µM (top dose mostly 75.3 µM), inactives show top-dose activity, negative = inhibition, most hits filed as inhibitors. Purified ALDH1A1, NADH fluorescence, propionaldehyde substrate. 7.3% of 220,000 active. P00352; active = well fitted inhibition curve with a large enough effect, not every such curve was filed as active; inconclusive = small, poorly fitted or top-dose-only effect, or another doubt; inactive = no such curve, though single readings can be large or run the other way;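 note: plate controls were no enzyme wells and a reference inhibitor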
RORgamma inh: inhibitors of mouse ROR gamma transcriptional activity. P51450. Potency, µM (highest dose often 53.6 µM), for inactives: top-dose activity change, negative = inhibition, actives largely listed as inhibitors. AID 2551. 5.4% of 310,000 active. Drosophila S2 Gal4-RORgamma UAS-luciferase reporter, 20 h; note: nearly all actives have a fitted effect of over 60% in size
Target sequence (P51450 whole entry, looked up, the tested form may be a part): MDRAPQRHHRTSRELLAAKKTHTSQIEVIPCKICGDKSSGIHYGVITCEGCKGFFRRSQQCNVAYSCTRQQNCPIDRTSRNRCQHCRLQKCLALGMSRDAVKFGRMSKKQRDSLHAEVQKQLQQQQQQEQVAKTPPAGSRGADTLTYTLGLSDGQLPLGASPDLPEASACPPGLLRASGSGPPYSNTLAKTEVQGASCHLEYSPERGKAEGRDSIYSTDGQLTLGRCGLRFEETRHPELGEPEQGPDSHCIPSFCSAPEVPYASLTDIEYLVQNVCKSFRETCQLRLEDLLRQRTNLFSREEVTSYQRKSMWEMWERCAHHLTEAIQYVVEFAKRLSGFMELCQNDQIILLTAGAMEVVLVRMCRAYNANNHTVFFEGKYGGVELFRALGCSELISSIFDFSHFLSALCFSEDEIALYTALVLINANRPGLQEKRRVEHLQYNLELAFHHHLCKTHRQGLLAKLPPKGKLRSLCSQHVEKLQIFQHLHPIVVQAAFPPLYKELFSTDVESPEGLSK
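In this cell-based reporter format, copper sulfate (700 uM final) drives Gal4–ROR gamma fusion expression from a metallothionein promoter in Drosophila Schneider cells; compounds preincubated 1 hr, reporter read after 20 hr at ambient temperature.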
Starred values were filed as active, the others as inactive; ? = inconclusive; nt = no result shown; [ ] = remark or other dose. Unless noted, calls come from the whole dose curve; as a rule, active = well fitted curve in the direction sought with a large enough effect; inconclusive = small, poorly fitted or top-dose-only effect, or another doubt; inactive = no such curve, though single readings can be large; an effect the other way counts as inactive or inconclusive. Unless noted, % is set by controls: 0 for no effect and ±100 for the full control effect; potency is the fitted concentration of half-maximal effect.

SMILES	Sfp inh	VP16 counter	PLK1 PBD block	ALDH1A1 inh	RORgamma inh
CN(C)C(=S)Nc1cccc(F)c1	20.9%	2.0%	0.2%	0.9%	17.4%
CC(C)(C)C1CCN2CCC[C@](c3ccccc3)(C1)C2OCCCO (some centres undefined)	nt	nt	3.3%	nt	nt
CCc1ccc(C2C(C#N)=C(N)SC(N)=C2C#N)s1	-9.9%	3.3%	?	?	?
Cc1nc2ccc(Cl)cn2c1C(=O)NN	-9.5%	?	1.2%	2µM*	?
CC1(C)C(=O)C(c2ccccc2)=C2CN3C(=O)N(CCc4ccccc4)C(=O)C3(Cc3ccc(F)cc3)C=C21 (centres undefined)	20.8%	-5.0%	nt	-8.3%	-2.8%
CCOC(=O)C1=CCN(S(=O)(=O)c2ccc(C)cc2)C1c1cccc(Cl)c1 (centres undefined)	nt	nt	-22.6%	nt	nt
COC(=O)[C@]12CCCCC=C1N(Cc1cccc3ccccc13)C(=O)[C@H](CC(=O)NCCCN1CCCC1=O)C2	nt	nt	6.3%	nt	nt
C[C@]12CC[C@@H]3c4ccc(O)cc4CC[C@H]3[C@@H]1CC[C@H]2O	10.4%	-12.6%	nt	-1.6%	-34.6%
S=c1[nH]nc(-c2ccco2)n1-c1ccccc1Cl	-7.3%	17.8µM*	-13.1%	?	6.31µM*
CNC(=S)N(Cc1ccc2c(c1)OCO2)C1CC(=O)N(c2ccccc2)C1=O (centres undefined)	-12.3%	-7.9%	29.9µM*	-1.5%	7.4%
O=C(CCN1C(=O)/C(=C/c2cccs2)SC1=S)Nc1ccccc1O	12.7%	-28.9%	2.1%	nt	6.3%
CCCCCn1c(C(Cc2ccccc2)NC(=O)COC)nc2ccccc21 (centres undefined)	19.8%	?	3.2%	-2.1%	31.6µM*
CCOc1cc([N+](=O)[O-])cc(/C=N/NC(=O)c2c(-c3ccccc3)noc2C)c1O	10.1%	0.631µM*	-0.6%	nt	0.631µM*
Cc1ccccc1-c1n[nH]c(=S)n1/N=C/c1c(C)nn(-c2ccccc2)c1C	?	?	-19.8%	-4.0%	4.47µM*
CCOC(=O)CNc1ncc(C(F)(F)F)cc1Cl	17.1%	-4.5%	?	-1.4%	-8.6%
CCCCN1CC(C)(C)[C@H](CC(=O)NC)C1=O	nt	nt	-7.2%	nt	nt
COCCn1c(=O)c(-c2ccc(OC)cc2)nc2cnc(Oc3ccc(OC)cc3)nc21	-6.1%	-11.8%	nt	?	-8.9%
CCCCN(C1CCS(=O)(=O)C1)S(=O)(=O)c1cc(C)ccc1C (centres undefined)	nt	nt	-8.5%	nt	nt
COCCN(Cc1ccc(OC)cc1)c1c(C)nc2ccc(C(=O)NCCc3c[nH]c4ccccc34)cn12	nt	nt	-2.3%	nt	nt
C=CCNCC(=O)Nc1sc2c(c1C(=O)Nc1ccc(OC)cc1OC)CCC2	?	1.26µM*	-6.5%	?	0.447µM*
C[C@@]1(C(NC(=O)Cc2ccc(C(F)(F)F)cc2)c2ccc(-c3ccccc3)cc2)C[C@H]1C1CCCCC1 (some centres undefined)	27.6%	0.3%	nt	10.5%	0.4%
CCCCCCCN(c1ccccc1)[C@@H]1C[C@H]2CCCC(=O)N3CC[C@@H](C1)[C@@H]23	nt	nt	-3.0%	nt	nt
NS(=O)(=O)c1ccc(NC(=O)CN2CCCN(S(=O)(=O)c3ccc(F)cc3)CC2)cc1	-1.7%	-1.8%	-14.9%	?	23.1%
Cc1cccc(C)c1-n1nnnc1C(c1ccnc2ccccc12)N(Cc1ccccc1)Cc1ccccc1 (centres undefined)	nt	nt	7.6%	nt	nt
COC(=O)c1ccc(NC(=S)NC(=O)c2cc(-c3ccccc3)nc3ccccc23)cc1	2.2%	2µM*	-16.6%	11.2µM*	0.447µM*
SMILES	Sfp inh	VP16 counter	PLK1 PBD block	ALDH1A1 inh	RORgamma inh
Cc1cccc(OCC(=O)N/N=C\c2cc3c(cc2[N+](=O)[O-])OCO3)c1C	25.1µM*	1.0%	-4.3%	7.94µM*	29.7%
CCS(=O)(=O)N1Cc2ccccc2CC1C(=O)NCc1cccc(OC)c1 (centres undefined)	-3.2%	-28.4%	-1.8%	nt	?
COc1cccc(OCc2nnc(SCC(=O)NCc3ccco3)n2C)c1	8.3%	-5.7%	-4.6%	8.5%	28.4%
C[C@@H]1CN([C@H](C)CO)C(=O)CCCn2nncc2CO[C@H]1CN(C)S(=O)(=O)c1cccc(C#N)c1	nt	nt	-11.9%	nt	nt
CO/N=C/c1ccc(N2CCN(C(=O)c3ccc(F)cc3)CC2)c([N+](=O)[O-])c1	?	8.91µM*	-5.7%	14.5%	?
S=C(Cc1cccnc1)N1CCOCC1	-69.2%	-5.8%	23.8µM*	12.6µM*	2.5%
COc1cc(C(=S)N2CCOCC2)cc(OC)c1OC(=O)c1ccc(F)cc1	28.2µM*	-3.2%	11.9µM*	nt	?
O=C(c1ccc2c(=O)n(Cc3ccc4c(c3)OCO4)c(=S)[nH]c2c1)N1CCCCC1	21.4%	-5.6%	-2.5%	1.6%	?
COc1cc(/C=N/NC(=O)CSc2ccccn2)ccc1O	5.8%	1.0%	4.6%	nt	-9.5%
Cc1ccc(NC(=O)c2cc(-c3cc(Cl)ccc3C)n[nH]2)cc1NS(C)(=O)=O	nt	nt	2.8%	nt	nt
Fc1ccc2nc(Nc3nc4c(F)cccc4s3)sc2c1	11.5%	5.62µM*	-12.8%	?	2µM*
COc1ccccc1-n1c(CNC(=O)c2ccco2)nnc1SCC(=O)Nc1cc(C)ccc1C	6.9%	2.8%	2.99µM*	7.8%	0.6%
CCNC(=O)N(C)C[C@H]1N[C@@](CC)(C(=O)OC)[C@H]2C(=O)N(Cc3ccccc3)C(=O)[C@@H]12	nt	nt	-11.6%	nt	nt
CC(=O)Nc1ccc(SCC(=O)Nc2oc(C)c3c(C)n[nH]c(=O)c23)cc1	nt	nt	18.9µM*	nt	nt
CCOc1ccc(NC(=O)CCN2C(=S)NC(C)(C)CC2C)cc1 (centres undefined)	11.4%	?	3.7%	3.2%	?
COc1ccc(C(=O)N2CCN(c3nnnn3-c3ccccc3)CC2)cc1OC	4.5%	-13.3%	-5.3%	15.8µM*	21.6%
COc1ccccc1N1CC(C(=O)Nc2nnc(SCC(=O)N3CCOCC3)s2)CC1=O (centres undefined)	9.5%	-1.6%	-0.6%	nt	-22.7%
CC(C)(C)c1ccc(-c2csc(NNC3=NCCCCC3)n2)cc1	50.1µM*	?	?	-15.4%	12.6µM*
CC(C)Oc1ccc(CCc2n[nH]c(=S)n2-c2ccccc2)cc1	3.2%	-11.0%	8.6%	-5.7%	7.08µM*
COCCN1C(=O)C(O)=C(C(C)=O)C1c1ccc(F)cc1 (centres undefined)	-28.3%	-4.2%	1.0%	14.1µM*	26.7%
O=C(COc1cc(=O)n2c(n1)SCCC2)c1ccccc1	3.3%	-10.3%	-8.5%	14.1µM*	40.4%
BrC(=C\c1ccccc1)/C=N/n1cnnc1	-3.4%	?	-5.8%	13.3%	7.08µM*
Cc1noc(NC(=O)Nc2ccccc2F)c1C#N	nt	nt	nt	-2.2%[13.5 µM]	nt
C=CC[C@](C)(Nc1ccc(OC)cc1)C(=O)OCC	13.7%	-6.8%	nt	3.7%	?
CCOC(=O)c1sc(N2C(=O)C(O)=C(C(=O)c3ccco3)C2c2ccc(C)o2)nc1C (centres undefined)	39.8µM*	26.7%	?	nt	0.6%
C[C@@]12CC[C@@H](C3=C(CCC3)C1)N2c1ccccc1	nt	nt	-3.5%	nt	nt
c1ccc(C(c2cccc3c2ccc2ccccc23)[C@H](c2ccccc2)c2cccc3c2ccc2ccccc23)cc1 (some centres undefined)	nt	nt	nt	-1.7%[13.5 µM]	nt
CCOc1ccc(CNC(=O)Cn2nc(C)c3c(C)n(-c4ccc(C)cc4)nc3c2=O)cc1	-13.5%	6.6%	29.9µM*	nt	11.0%
